Screening results deposited in PubChem BioAssay by Sanford-Burnham Center for Chemical Genomics.
Only some compounds are listed: those with a hit (about 28% of all), similar ones and a draw of the others.
CYP2C9 act – CYP2C9 (human) activation | P11712 | recombinant CYP2C9, luciferin-H conversion, luminescence; active compounds read high; factor 1 = untreated enzyme, 0 = blocked | activation factor at 5 µM | 1.4% of 96,000 active | AID 1024;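 active = activation factor of 2 or more for CYP2C9 at a 5 µM dose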;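 also: 0 = sulfaphenazole-blocked wells and 1 = vehicle-only wells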
CYP2C19 inh – blocks human cytochrome P450 2C19 | P33261 | CYP2C19 Supersomes, luciferin-H EGE luminescence, 30 min | inhibition, % at 5 µM | 21% of 96,000 active;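 active = CYP2C19 inhibition above a set limit at 5 µM in the primary screen, cut at about 50% in these data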;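 also: plate controls were negative control wells for no effect and 2.5 mM tranylcypromine positive control for full effect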
CYP2C9 inhib – blocks human cytochrome P450 2C9. P11712. 20% of 96,000 active. CYP2C9 Supersomes, luciferin-H conversion, luminescence. inhibition, % at 5 µM. AID 777;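 active = blocking of liver enzyme CYP2C9 beyond about 50% at 5 µM, limit read from the data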
CD11b adhes inh – CD11b/CD18-fibrinogen binding inhibition. P05107+P11215. K562 CD11b/CD18 adhesion to fibrinogen, ATPlite luminescence; Mn2+ added to activate the integrin. inhibition, % at 10 µM. 0.54% of 93,000 active;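 active = primary inhibition of 50% or more at 10 µM, then 40% or more on retest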
Target sequence (P05107 whole entry, looked up, other chains not shown): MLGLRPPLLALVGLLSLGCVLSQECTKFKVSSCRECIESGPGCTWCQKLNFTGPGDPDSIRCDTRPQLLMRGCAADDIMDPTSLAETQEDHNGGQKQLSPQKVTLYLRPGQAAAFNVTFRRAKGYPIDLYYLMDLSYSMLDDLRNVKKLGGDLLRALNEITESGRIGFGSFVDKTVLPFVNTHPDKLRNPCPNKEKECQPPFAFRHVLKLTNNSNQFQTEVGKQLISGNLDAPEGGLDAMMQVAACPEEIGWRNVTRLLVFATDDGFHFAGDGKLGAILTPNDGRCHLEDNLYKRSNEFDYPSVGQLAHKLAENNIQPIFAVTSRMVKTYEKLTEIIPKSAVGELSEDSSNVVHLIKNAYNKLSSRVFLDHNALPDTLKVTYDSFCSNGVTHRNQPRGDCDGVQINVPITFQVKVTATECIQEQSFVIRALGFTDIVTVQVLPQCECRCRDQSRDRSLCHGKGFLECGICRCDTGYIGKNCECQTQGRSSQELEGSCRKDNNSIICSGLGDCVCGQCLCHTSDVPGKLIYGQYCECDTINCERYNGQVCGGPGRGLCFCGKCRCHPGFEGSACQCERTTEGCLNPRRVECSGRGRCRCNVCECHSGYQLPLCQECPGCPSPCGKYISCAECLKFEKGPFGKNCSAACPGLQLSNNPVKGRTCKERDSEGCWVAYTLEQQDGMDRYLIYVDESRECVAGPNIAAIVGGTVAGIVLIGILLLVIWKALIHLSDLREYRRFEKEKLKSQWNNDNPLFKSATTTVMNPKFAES
CYP2C19 activ – increases human CYP2C19 enzyme activity; activation factor at 5 µM; 96,000 tested, under 10 active; recombinant CYP2C19, luciferin-H EGE luminescence; active compounds read high; 0 = fully inhibited enzyme, 1 = untreated enzyme; P33261;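 active = activation factor of at least 2 at 5 µM in the primary screen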;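 also: 0 = wells with 2.5 mM tranylcypromine and 1 = vehicle-only wells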
CD11b adhes enh – enhancers of human CD11b/CD18 binding to fibrinogen; activation, % at 10 µM; P05107+P11215; 0.07% of 93,000 active; K562 CD11b/CD18 adhesion to fibrinogen, ATPlite luminescence; AID 1499;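 active = 10 µM primary screen giving 50% or more activity, confirmed by 40% or more on retest at that dose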
* marks the source's active call; other numbers are inactive results; · = no result shown.

SMILES | CYP2C9 act | CYP2C19 inh | CYP2C9 inhib | CD11b adhes inh | CYP2C19 activ | CD11b adhes enh
Cc1onc(-c2c(F)cccc2Cl)c1C(=O)N1CCc2ccccc21 | 0.6 | 63* | 40 | 6 | 0.4 | -4
COc1cc(CNCC(O)c2ccccc2)ccc1OCc1ccc(Cl)nc1 (centres undefined) | 0.6 | 42 | 39 | -6 | 0.6 | -2
COc1ccc(Cn2ccc(=O)c(Cc3c(Cl)cccc3Cl)c2C)cc1 | 1.1 | 77* | -8 | · | 0.2 | ·
O=C(O)CCNc1cc2ccccc2cc1C(=O)O | 0.9 | 12 | 8 | 5 | 0.9 | 1
N=c1c2c3c(sc2ncn1CCCO)CCCC3 | 0.8 | -4 | 17 | -4 | 1 | -4
O=C(Nc1cccc(F)c1)C1C2C=CC3(CN(CCCN4CCOCC4)C(=O)C13)O2 (centres undefined) | 1.1 | -9 | -7 | 7 | 1.1 | -5
O=c1ccc(NS(=O)(=O)c2ccccc2)cn1Cc1ccc(Cl)c(Cl)c1 | 0.2 | 98* | 79* | · | 0 | ·
Cc1ccccc1-n1nc2c(c1NC(=O)c1c(-c3ccccc3Cl)noc1C)CS(=O)(=O)C2 | 0.9 | -2 | 5 | -32 | 1 | 6
COc1ccc(CNCc2ccco2)cc1OCc1ccccc1 | 1.1 | 65* | -5 | -53 | 0.4 | 3
Cc1c(C)[n+](=O)c2c(n1[O-])CCCCC2 | 0.9 | -4 | 12 | -8 | 1 | 0
COCCn1nnnc1C(c1cccs1)N1CCN(c2nc3ccccc3s2)CC1 (centres undefined) | 0.1 | 82* | 89* | 4 | 0.2 | -4
O=c1[nH]cnc2c1C(c1ccccc1[N+](=O)[O-])c1c(nc[nH]c1=O)O2 | 0.9 | -15 | 13 | 6 | 1.1 | -2
O=C(COc1ccccc1)N(Cc1ccccc1)c1nc(-c2ccccc2)cs1 | 0.8 | 2 | 22 | -4 | 1 | -5
CCOC(=O)/C(C#N)=C/c1cc(C)n(-c2ccccc2)c1C | 0.5 | 52* | 54* | 4 | 0.5 | 2
COc1cccc(Cn2c(Oc3ccccc3)nc3c2c(=O)n(C)c(=O)n3C)c1 | 0.2 | 44 | 85* | · | 0.6 | ·
CCSc1nc2c(c(=O)[nH]1)C(c1ccncc1)C(C(=O)OC(C)C)=C(C)N2 (centres undefined) | 0.4 | 90* | 57* | 6 | 0.1 | -4
O=c1[nH]cnc2cc(Cl)ccc12 | 0.9 | -6 | 5 | -2 | 1.1 | 2
Cc1cc(C(=O)CSc2n[nH]c(-c3ccccc3F)n2)c(C)n1Cc1cccs1 | 0.1 | 63* | 92* | 65 | 0.4 | -6
CCOC(=O)c1cnn(-c2ccccc2)c1-n1cccc1C(=O)C(=O)Nc1ccccc1 | 0.3 | 46 | 72* | -17 | 0.5 | 2
COc1ccc(C(=O)Nn2c(SCC(=O)c3ccc(Cl)cc3)nc3ccccc3c2=O)cc1 | 0.2 | 25 | 82* | -16 | 0.8 | -4
COc1cccc(NC(=O)Cn2cnc3sc(C)c(S(=O)(=O)N4CCCCC4)c3c2=O)c1 | 0.3 | 18 | 66* | 20 | 0.8 | -3
COc1cc2c(cc1OC)-c1nnc(-c3cccs3)n1C1(CCCC1)C2 | 1.1 | -9 | -12 | 10 | 1.1 | 5
CC(=O)Nc1ccc(C(=O)CSc2ncn(-c3ccccc3)n2)cc1 | 0.3 | 67* | 75* | -6 | 0.3 | 0
CCOC(=O)N1CCC(NC(=O)c2cccc3c2C(=O)N(Cc2cccnc2)C3)CC1 | 0.4 | 15 | 56* | -22 | 0.9 | -3
Cc1[nH]c2ccccc2c1C(c1ccccn1)N1CCC(C(N)=O)CC1 (centres undefined) | 1.1 | 51* | -6 | 16 | 0.5 | -3
SMILES | CYP2C9 act | CYP2C19 inh | CYP2C9 inhib | CD11b adhes inh | CYP2C19 activ | CD11b adhes enh
O=C(c1ccc(Cl)cc1)c1cnc2ccccn12 | 1 | -7 | 0 | 7 | 1.1 | -2
O=C(c1ccccc1)N1CCN(CC2CC=CCC2)CC1 (centres undefined) | 0.2 | 57* | 78* | -18 | 0.4 | -4
COC(=O)c1cc(NC(=O)Nc2cc(OC)ccc2OC)cc(C(=O)OC)c1 | 0.5 | 42 | 51* | 1 | 0.6 | 3
Brc1c(OCCOCCn2cncn2)ccc2ccccc12 | 0.1 | 99* | 95* | -10 | 0 | -3
CC(C)(C)C(=O)N(CCN(C(=O)C(C)(C)C)c1ccccc1)c1ccccc1 | 0.8 | 14 | 15 | · | 0.9 | ·
Cc1noc(C)c1C(=O)Nc1ccc2c(c1)CCC2 | 1.1 | 8 | -8 | 0 | 0.9 | 2
COc1cc(-c2nnc(SCC(=O)OC3CCCCC3)o2)cc(OC)c1OC | 0.9 | 18 | 14 | -10 | 0.8 | -5
O=C(OCC1OC(n2cnc3c(N(C(=O)c4ccccc4)C(=O)c4ccccc4)ncnc32)C(O)C1F)c1ccccc1 (centres undefined) | 0.1 | 80* | 94* | 6 | 0.2 | 1
O=c1nc2ccccc2c(NS(=O)(=O)c2ccccc2)n1-c1ccccc1 | 1.1 | -14 | -6 | -4 | 1.1 | 1
Cc1ccc(C2C3CSCC=C3C(C#N)=C(N)C2(C#N)C#N)cc1 (centres undefined) | 0.2 | 29 | 81* | -25 | 0.7 | -1
O=C(Nc1cc(C(F)(F)F)ccc1N1CCOCC1)C1Cc2ccccc2CN1C(=O)c1ccco1 (centres undefined) | 0 | 90* | 96* | 19 | 0.1 | 45
CSc1nc(Sc2ccccc2)c2ccccc2n1 | 0.2 | 49 | 85* | -3 | 0.5 | 3
Cc1ccc(S(=O)(=O)N2CCN(S(C)(=O)=O)C2c2ccccc2)cc1 (centres undefined) | 0.5 | 64* | 46 | -18 | 0.4 | -2
COc1ccc(/C=N/NC(=O)C2c3ccccc3Oc3ccccc32)c(OC)c1 | 1 | 9 | 4 | -52 | 0.9 | -3
CCOC(=O)c1ccc2c(c1)nc(C1CCN(S(=O)(=O)c3cccs3)CC1)n2CC | 0.1 | 84* | 87* | 14 | 0.2 | -4
CCCS(=O)(=O)c1c(S(=O)(=O)CCC)c2c3ccccc3ccn2c1C(N)=O | 1 | 2 | 0 | 1 | 1 | 0
Cc1cc(C(=O)CN2C(=O)NC(c3ccccc3)(c3ccccc3)C2=O)c(C)n1Cc1ccco1 | 0.4 | 16 | 62* | 38 | 0.8 | 14
COc1ccc(OC/C(O)=C(\C#N)c2nc3ccccc3[nH]2)cc1 | 1.1 | -14 | -12 | 6 | 1.1 | 16
N#CC1=C(N)C2=CCCC[C@H]2[C@H](c2ccc(Br)cc2)C1(C#N)C#N | · | · | · | 58 | · | 6
Cc1onc(-c2c(Cl)cccc2Cl)c1C(=O)N1CCCc2ccccc21 | 0.2 | 91* | 82* | 14 | 0.1 | -1
O=C(Nc1sc2c(c1C(=O)O)CCC2)c1cccs1 | 0.3 | 85* | 70* | 0 | 0.2 | 0
